Hit rate of the full screen: of about 140,000 compounds, about 220 (0.16%) were called active. The sample holds actives, similar compounds and a random draw of the others, so the mix is not that of the screen. A number with no mark means an inactive call. Rule as the data show it: active = inhibition above about 50%; inactive = the rest.
System: YopH tyrosine phosphatase [Yersinia enterocolitica]
Experiment: inhibition of Yersinia YopH phosphatase – biochemical, fluorescence Ex485/Em525, primary screen (AID 898)
Conditions: hits give high values, concentration not given here

Row | Compound | inhibition
1 | COc1cc(/C=N/NC(=O)c2ccccc2)ccc1OS(=O)(=O)c1ccccc1 | -12.8%
2 | O=C(CSc1nnc(SCc2ccc(Cl)cc2)s1)N/N=C/c1ccccc1Cl | -26.2%
3 | CN(C)c1ccc(/C=N/N(Cc2ccccc2)c2ccccc2)cc1 | -23.4%
4 | O=C(Nc1nnc(SCc2ccccc2Cl)s1)c1cccc([N+](=O)[O-])c1 | -19.7%
5 | CC(=O)c1ccc(N2CCN(C(=O)c3ccc4nc[nH]c4c3)CC2)cc1 | -23.5%
6 | CC(C)c1nccn1S(=O)(=O)c1cc([N+](=O)[O-])ccc1Cl | -25.1%
7 | CC1=C(C)CC(C(=O)NNC(=O)c2csc3c2CCC(C(C)(C)C)C3)C(C(=O)O)C1 (centres undefined) | -33.4%
8 | Cc1ccc(S(=O)(=O)N(NC2=NS(=O)(=O)c3ccccc32)C(=O)c2ccccc2)cc1 | -28.4%
9 | Cc1cccc(CSc2ccc(-c3cccs3)nn2)c1 | -8.04%
10 | CC1=CC(=C(C#N)c2nc3ccccc3s2)C=C(C)N1c1ccc(F)cc1F | 79.4% (active)
11 | S=C(NCCc1ccccc1)NCC1CCCO1 (centres undefined) | -37.5%
12 | O=C(CN1CCN(c2ccccn2)CC1)N1CCc2ccccc21 | -10%
13 | O=C(Nc1ccccc1Cc1ccccc1)c1ccc2c(c1)SC1=NS(=O)(=O)CCN12 | -31.8%
14 | O=C(NCCOc1ccccc1Cl)C(=O)Nc1ccccc1 | -35.1%
15 | O=C(c1cccs1)n1nc(NCc2ccccc2)nc1NCc1ccccc1 | -28.9%
16 | CCOC(=O)c1csc(NC(=O)Nc2cccc(OC)c2)n1 | -29.1%
17 | COc1cc(OC)cc(C(=O)N[C@H](C(=O)OCC(=O)NC(C)c2ccccc2)C(C)C)c1 (some centres undefined) | -27.4%
18 | O=C(COC(=O)/C=C/c1ccc(S(=O)(=O)N2CCCCCC2)cc1)NCc1ccccc1Cl | -43.5%
19 | CCOc1ccc(Br)cc1S(=O)(=O)Nc1cccc(S(=O)(=O)N(CC)CC)c1 | -29.5%
20 | COC(=O)c1sc(N)c(C(=O)OC)c1COC(=O)CNS(=O)(=O)c1ccc(C)cc1 | -21.7%

Row | Compound | inhibition
21 | CC(=O)Nc1ccc(C(=O)OCC(=O)Nc2ccc([N+](=O)[O-])cc2C(F)(F)F)cc1 | -15.8%
22 | COC(=O)Cc1ccc(NC(=S)NCc2ccccc2)cc1 | -21.4%
23 | CCOc1ncccc1C(=O)N(CC)CC(=O)Nc1ccc(NC(C)=O)cc1 | -14.7%
24 | COc1cccc(NC(=S)NCc2ccco2)c1 | -28.3%
25 | O=c1[nH]c(CN2CCN(S(=O)(=O)c3ccc4c(c3)OCCO4)CC2)nc2sc3c(c12)CCCC3 | -8.83%
26 | CC(=O)c1c(C)[nH]c(C(=O)OCC(=O)Nc2sc3c(c2C#N)CCCC3)c1C | -24.9%
27 | COc1ccc(Br)cc1CN(C)CC(=O)Nc1cc(Cl)cc(Cl)c1 | -5.01%
28 | COc1ccc2oc(-c3cccc(NC(=O)CSc4ccc(Cl)cc4)c3)nc2c1 | -28.2%
29 | CCOc1ccccc1N1CCN(C(=S)Nc2ccc(S(N)(=O)=O)cc2)CC1 | -2.91%
30 | CC(C)C(=O)Nc1ccc(C(=O)NNC(=O)c2cccs2)cc1 | -18.7%
31 | CCOC(=O)c1c(/N=C/c2cc(C)ccc2O)sc2c1CCC2 | -9.28%
32 | O=C(OCC1O[C@@H](OC(=O)c2cc(O)c(O)c(O)c2)[C@@H](OC(=O)c2cc(O)c(O)c(O)c2)[C@@H](OC(=O)c2cc(O)c(O)c(O)c2)[C@@H]1OC(=O)c1cc(O)c(O)c(O)c1)c1cc(O)c(O)c(O)c1 (some centres undefined) | 71.9% (active)
33 | O=C(COC(=O)c1cc2c(s1)CCCC2)NCc1ccccc1Cl | -45.2%
34 | Cc1cc(C)cc(C(=O)NC(=S)Nc2ccc3[nH]c(=O)[nH]c3c2)c1 | -11.9%
35 | CCN(CC(=O)NC1CCS(=O)(=O)C1)S(=O)(=O)c1ccccc1 (centres undefined) | -27.4%
36 | Cc1ccc(OCc2nnc(SC3CCc4ccccc4C3=O)n2C)cc1 (centres undefined) | -10.2%
37 | CN(CC(=O)NCCc1ccccc1)S(=O)(=O)c1cnc[nH]1 | -21%
38 | C=CCNC(=O)/C=C/c1ccc(C(C)C)cc1 | -23.5%
39 | CC(=O)c1ccc(NC(=S)NC(=O)CC(C)C)cc1 | -2.98%
40 | O=C(CN1C(=O)/C(=C\c2ccc(C(F)(F)F)cc2)Sc2ccccc21)NCc1ccco1 | -14.7%

Row | Compound | inhibition
41 | Cc1cccc(OCCNC(=S)NC(=O)c2cccnc2)c1 | -28.5%
42 | O=C(CSc1nc2ccccc2[nH]1)Nc1nc(-c2ccccc2)c(-c2ccccc2)o1 | -23.6%
43 | CCOc1ncccc1C(=O)N(C)CC(=O)Nc1ccc(F)cc1 | -16.5%
44 | Cc1ccc(C)c(NC(=O)C(OC(=O)c2ccc(C)s2)c2ccccc2)c1 (centres undefined) | -11.6%
45 | CC1CCN(C2=NC(=O)/C(=C/c3cn[nH]c3-c3ccccc3)S2)CC1 | -21.6%
46 | Cc1ccc(CCCOC(=O)C[N+]2(C)CCCC2)cc1 | -21.4%
47 | CCCCN=C1C([N+](=O)[O-])=CC=C2C1=NC1(CCCCC1)N2O | -23.5%
48 | COc1ccc(C)cc1NC(=O)C(OC(=O)c1cccc(S(=O)(=O)N(C)c2ccccc2)c1)c1ccccc1 (centres undefined) | -35.9%
49 | Cc1ccc(-n2c(SCC(=O)Nc3ncc(Cl)cc3Cl)nc3ccccc32)cc1 | 8.79%
50 | COC(=O)/C=C\C(=O)Nc1cccc([N+](=O)[O-])c1 | -15.7%
51 | Cc1ccc(C(=O)Oc2coc(CSc3nnc(NC(=O)c4cccs4)s3)cc2=O)cc1C | 0.04%
52 | COc1ccc(/C=C/C(=O)NC(=S)NN2CCCCC2c2cccnc2)cc1 (centres undefined) | -20.6%
53 | CC(=O)Nc1cccc(/C(C)=N/NC(=O)c2c(-c3ccccc3Cl)noc2C)c1 | -32.1%
54 | CCCCCC(=O)Nc1ccc(S(=O)(=O)Nc2ccc(Cl)nn2)cc1 | -13.3%
55 | CCCCOc1ccc(NC(=O)[C@@H]2CCCN2C(=O)C2CCN(S(=O)(=O)c3ccc(C)cc3)CC2)cc1 | -8.82%
56 | CSc1c(SCc2ccccc2)cnn(Cc2ccccc2)c1=O | -31.9%
57 | COc1ccc(N2C(=O)C(CC(=O)Nc3ccc(F)cc3)N(CCc3cccs3)C2=O)cc1 (centres undefined) | -4.8%
58 | COC(=O)c1nc2ccccc2s1 | -16.5%
59 | Cn1cnc(C(F)(F)F)c1-c1ccc([N+](=O)[O-])cc1 | -26.6%

Source: PubChem BioAssay AID898 (University of Pittsburgh Molecular Library Screening Center, 2007)
